A selection: hits, their analogues and other compounds. The true share with any hit is near 3.4%.
GBA activity: human lysosomal glucosylceramidase modulation | Potency, µM | AID 360 | 48,000 tested, 1.1% active | purified enzyme, resorufin glucoside fluorescence (screen aimed at inhibitors), 20 min | P04062; in the data active = potency below about 15 µM; inconclusive = mostly about 16 µM to 33 µM;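 note: the screen sought inhibitors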
Target sequence (P04062 whole entry, looked up): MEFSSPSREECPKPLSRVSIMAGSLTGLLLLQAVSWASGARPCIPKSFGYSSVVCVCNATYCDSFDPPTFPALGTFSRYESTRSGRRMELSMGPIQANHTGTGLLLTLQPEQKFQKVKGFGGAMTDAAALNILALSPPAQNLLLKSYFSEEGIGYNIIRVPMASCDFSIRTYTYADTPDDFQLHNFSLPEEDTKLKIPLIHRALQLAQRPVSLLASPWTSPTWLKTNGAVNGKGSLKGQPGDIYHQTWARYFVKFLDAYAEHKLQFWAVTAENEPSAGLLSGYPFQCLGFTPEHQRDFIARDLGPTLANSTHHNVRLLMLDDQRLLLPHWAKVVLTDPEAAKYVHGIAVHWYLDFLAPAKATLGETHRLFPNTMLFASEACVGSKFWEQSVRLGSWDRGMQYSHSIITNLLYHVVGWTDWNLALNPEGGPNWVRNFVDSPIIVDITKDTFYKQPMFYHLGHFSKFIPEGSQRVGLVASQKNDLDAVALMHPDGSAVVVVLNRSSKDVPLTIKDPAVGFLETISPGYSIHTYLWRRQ
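Compounds titrated against 0.2 nM normal enzyme, 30 uM resorufin beta-D-glucopyranoside substrate, citrate/phosphate buffer with taurocholate and tween-20, pH 5.9. Reaction ran 20 min at room temperature; fluorescence (Ex 548/Em 600) gave AC50.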
Bst PK mod: modulators of Bacillus stearothermophilus pyruvate kinase | 51,000 tested, 1.2% active | AID 361 | purified pyruvate kinase, luminescence ATP production; ribose 5-phosphate activator present at AC10 | Potency, µM; in the data active = potency below about 11 µM; inconclusive = mostly about 12 µM to 25 µM;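 the screen sought inhibitors and activators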;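 note: scaled between full activation by ribose 5 phosphate and full inhibition by luteolin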
Luciferase inh: firefly luciferase inhibition; P08659; purified firefly luciferase, luminescence, 8 min; AID 411; 72,000 tested, 2.2% active; Potency, µM (highest dose often 57.1 µM), without a hit: at the highest dose activity change, negative = inhibition, actives largely listed as inhibitors; active = well fitted inhibition curve with a large enough effect; inconclusive = small, poorly fitted or top-dose-only effect; note: % is set by controls: 0 for no effect and ±100 for the full control effect; nearly all actives have a fitted effect of over 40% in size
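Inhibition of light generation by firefly luciferase from ATP and luciferin was profiled with concentration-response curves per sample, ATP held at 10 uM within the enzyme's linear range. Plates were read by luminescence after an 8-minute ambient incubation.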
* = called active by the depositor; i = inactive; ? = inconclusive; . = no result given; [ ] = another dose, or the depositor's remark. Potency is the fitted concentration of half-maximal effect.

SMILES | GBA activity | Bst PK mod | Luciferase inh
Cc1ccccc1-c1noc(-c2ccc(O)cc2)n1 | . | . | 20µM*
c1ccc(Nc2nc3ccccc3[nH]2)nc1 | >77 | i | 20µM*
C=C1CC[C@H]2C(C)(C)[C@H](O)CC[C@]2(C)[C@@H]1COc1ccc2ccc(=O)oc2c1 | . | . | 1%[11.4 µM]
C=CC[C@@H]1C=C[C@H](O/N=C2\c3cc(OC)ccc3O[C@H](c3cccc(OC)c3)[C@H]2O)[C@H](CO)O1 | . | . | 0%[11.4 µM]
CN(C)c1ncnc2ccc(-c3ccc4c(c3)OCO4)cc12 | . | . | -2%[2.29 µM]
Cc1noc(C)c1C(=O)N1CCC2(CC1)CN(c1ccccn1)C2 | . | . | -2%[11.4 µM]
O=C(NCC1CCCO1)c1ccc2c(=O)n(CCc3ccccc3)c(=O)[nH]c2c1 (configuration not stated) | >77 | >57 | 0%
COc1ccccc1NS(=O)(=O)c1ccc(Br)s1 | >77 | . | 0%
CCOC(=O)c1c(C)c(C(=O)Nc2ccc3c(c2)OCCO3)c(C)n1CC | >77 | >57 | 0%
CCN1C(=S)SC(=O)C1=C1C=C(C)OC(C)=C1 | . | >57 | -5%
Nc1nc(-c2cccnc2)nn1C(=O)c1ccco1 | >77 | >57 | -2%
O=c1c(-c2ccc(F)c(F)c2)nc2cncnc2n1Cc1ccccc1 | . | . | 0%[11.4 µM]
COCCn1c(COc2ccc(C)cc2)nc2ccccc21 | >77 | i | 13µM*
Cc1nn2cc(-c3ccccc3)nc2s1 | >77 | ? | 10µM*
O=C(CCCN1C(=O)c2ccccc2C1=O)Nc1ccc(S(=O)(=O)N2CCOCC2)cc1 | >77 | >57 | 1%
CC(=O)Nc1cccc(N(C)S(C)(=O)=O)c1 | >77 | >57 | -1%
O=c1cc(-c2ccc(O)c(O)c2)oc2cc(O[C@@H]3O[C@@H](CO)[C@@H](O)[C@@H](O)[C@H]3O)cc(O)c12 | . | . | -2%[11.4 µM]
O=C(Nc1nc(-c2ccc(S(=O)(=O)N3CCCCCC3)cc2)cs1)c1cccs1 | 14* | >57 | 3%
C/C=C\C1=C(CO)C(=O)C2O[C@]2(CC=C(C)C)C1=O (some centres not stated) | . | . | 1%[11.4 µM]
COc1ccc(CCCc2nnc(SCC(=O)Nc3ncc(C)s3)o2)cc1 | ? | i | 16µM*
N#Cc1cccc(-c2nc3cnc(N4CCOCC4)nc3n(C3CC3)c2=O)c1 | . | . | -1%[11.4 µM]
O=S(=O)(c1ccccc1)N1CCC2(CCN(c3ccncc3)CC2)CC1 | . | . | 1%[11.4 µM]
Cc1c(N=Cc2nc3ccccc3[nH]2)c(=O)n(-c2ccccc2)n1C | >77 | . | 16µM*
O=C(c1ccccc1F)N1CCN(Cc2cccc(Cl)c2)CC1 | >77 | >57 | 4%
CCOC(=O)c1sc(Nc2nc3c(OC)cccc3s2)nc1C | i | . | 16µM*
SMILES | GBA activity | Bst PK mod | Luciferase inh
O=C(O)COc1ccc(OCCNC[C@@H](O)COc2ccccc2)cc1 | . | . | -4%
NCCCNCCCCNCCCN | . | . | -1%
O=c1c(-c2ccc(O)cc2)coc2cc(O)cc(O)c12 | . | . | 0%
CCCSc1nc(N)c2c3c(sc2n1)CN(C)CC3 | >77 | >57 | 2%
COc1ccc(NC(=O)C2C(=O)N(C)C3(C)CC2c2ccccc2O3)cc1 (configuration not stated) | >77 | >57 | 0%
O=C1CCCC=C1[C@@H](O)C1CCCCC1 | . | . | 1%[11.4 µM]
CNC(=O)[C@H]1O[C@H](n2cnc3c(NCc4cccc(I)c4)ncnc32)[C@@H](O)[C@@H]1O | . | . | 1%
O=C(Nc1ccc(Cl)cc1)c1ccc2c(c1)OCO2 | >77 | . | 4µM*
COc1ccc(Nc2nc(N3CCCC3)nc3ccccc23)c(OC)c1 | 3.4* | >57 | -2%
NCc1nnn(Cc2ccccc2)c1N | . | . | 2%[11.4 µM]
CC(=O)Nc1cccc(NC(=O)c2cc3ccccc3o2)c1 | >77 | ? | 13µM*
Cc1ccc(C(CC(=O)c2ccco2)SCCO)cc1 (configuration not stated) | >77 | . | 25µM*
CCN1C(=O)[C@H]2[C@H]3[C@H](O)[C@H](O)C/C(=N/OC[C@@H]4O[C@H](c5ccccc5)C=C[C@@H]4Oc4ccc(OC)cc4)[C@@H]3CC[C@@H]2C1=O | . | . | 2%[11.4 µM]
Cc1noc(C)c1-c1ccc2ncnc(N3CCOCC3)c2c1 | . | . | 0%[2.29 µM]
O=c1c(CCc2ccccc2)nc2cnc(N3CCNCC3)nc2n1Cc1ccc(F)cc1 | . | . | 1%[11.4 µM]
CN1CCN(C(=O)c2ccc(Cl)c(S(=O)(=O)N3CCCCC3)c2)CC1 | . | . | 0%
CON(C)C(=O)c1nnc2c3ccccc3n(S(=O)(=O)c3ccc(C)cc3)c2n1 | . | . | 0%[11.4 µM]
N#Cc1cccc(-n2nnnc2-c2ccc3c(c2)OCO3)c1 | >77 | >57 | -6%
O=c1[nH]c(CN2CCN(C/C=C/c3ccccc3)CC2)nc2ccccc12 | >77 | >57 | 2%
c1ccc(OCc2nc3ccccc3s2)cc1 | >77 | i | 13µM*
CO[C@H]1COC(=O)C/C=C\[C@H](C)[C@@H](OC)COC(=O)[C@H](Cc2ccccc2)NC(=O)C/C=C\[C@@H]1C | . | . | 1%[11.4 µM]
Cc1ccnc(NC(=O)c2cc(S(=O)(=O)N3CCCCC3)ccc2Cl)c1 | >77 | >57 | 1%
O=C(O)/C=C\C(=O)Nc1ccc2c(c1)C(=O)c1cc(F)ccc1-2 | . | . | -5%[11.4 µM]
O=C(Nc1ccc2c(c1)ncn2-c1ccccc1)c1ccco1 | >77 | 10* | 13µM*
Nc1nc(N2CCN(C/C=C/c3ccccc3)CC2)nc2ccccc12 | 8.4* | >57 | 2%
SMILES | GBA activity | Bst PK mod | Luciferase inh
CCOC(=O)c1c(N)sc(C(=O)Nc2ccc3c(c2)OCO3)c1C | >77 | 1* | 0.79µM*
Nc1cccc(-c2nc3ccccc3[nH]2)c1 | . | . | 13µM*
[N-]=[N+]=N[C@@H]1[C@H](O)[C@H](CO)O[C@@H]1n1cnc2c(N)ncnc21 | . | . | 4%[11.4 µM]
COc1ccccc1CN1CC2(CCN(C(=O)c3ccncc3)CC2)C1 | . | . | 0%[11.4 µM]
O=C(c1cnc(N2CCN(c3ncccn3)CC2)c2ccccc12)N1CCN(c2ncccn2)CC1 | >77 | >57 | 4%
CC1(C)N=C(N)N=C(N)N1c1cccc(OCc2cccc([N+](=O)[O-])c2)c1 | . | . | 2%[11.4 µM]
O=C(Nc1ccc(CN2CCOCC2)cc1)c1ccc(-c2ccc(Br)cc2)o1 | . | 7.1* | -2%
O=C(Nc1cccc(F)c1)N1CCC2(CC1)CCN(C(=O)c1ccco1)CC2 | . | . | 1%[11.4 µM]
COc1ccc(-c2nc3cnc(N4CCOCC4)nc3n(-c3ccccc3)c2=O)cc1 | . | . | 0%[11.4 µM]
Cn1nnnc1SCc1csc(Nc2ccccc2)n1 | >77 | >57 | -4%
CCOC(=O)N1CCN(C(=O)c2ccc3nc(N4CCCCC4)sc3c2)CC1 | >77 | >57 | -4%
COc1ccccc1-c1nc(-c2ccncc2)no1 | >77 | i | 20µM*
O=C1C(=C(O)c2ccccc2)C(=O)c2ccccc21 | . | . | -5%
N/N=C1/CC(=O)NC(=O)N1 | . | . | 3%[11.4 µM]
Cc1cc(NCCN2CCOCC2)n2ncc(-c3ccc(Cl)cc3)c2n1 | i | >57 | 1%
CCc1nnc(NC(=O)c2ccc(-c3cccc(C(F)(F)F)c3)o2)s1 | 1.8* | >57 | 4%
Cc1ccc2c(c1)N[C@H](c1ccc(C(=O)O)cc1)c1cccn1-2 | . | . | 2%[11.4 µM]
O=C(Nc1ccc(N2CCN(C(=O)c3ccco3)CC2)c(Cl)c1)c1cc2ccccc2o1 | ? | >57 | -3%
